Measurements published in PubChem BioAssay AID1159580 (chemical genetic matrix, 2015).
Values joined by “and” are separate entries in the source; they are usually repeats but may differ in a detail not shown here. Identical values can stand only once. Out of some 5,500 compounds screened, about 2,000 (36%) were called active. Roughly 18% stayed inconclusive and do not appear here. Cut-off read from the data, not from the text of the source: active = normalized growth mostly below about 0.91 (no sharp cut-off); inconclusive = no clear call, values can overlap the other calls; inactive = mostly above about 0.92. The list shows a part of the results.

Experiment: chemical genetic growth profiling, strain panel (AID 1159580);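 note: tested at 20 µM; growth read once vehicle control cultures reached saturation at 30 °C; 1 = growth at the plate median or of vehicle wells; lower values mean less growth of the strain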
Settings: S. cerevisiae deletion strains, growth OD

Measured: normalized growth

C[C@H]1OC(O[C@H]2[C@@H](O)CC(O[C@H]3[C@@H](O)C[C@H](O[C@H]4CC[C@]5(C)C6CC[C@]7(C)[C@@H](C8=CC(=O)OC8)[C@@H](O)C[C@]7(O)[C@@H]6CC[C@@H]5C4)O[C@@H]3C)O[C@@H]2C)C[C@H](O)C1O (some centres not stated)
inactive: locus YBR021W, strain FUR4, active compounds read low 0.986 | locus YBR229C, strain ROT2, active compounds read low 1.01 | locus YCL029C, strain bik1, active compounds read low 0.989 | locus YDL035C, strain GPR1, active compounds read low 0.992 | locus YDL074C, strain BRE1, active compounds read low 1.01 | locus YDL101C, strain DUN1, active compounds read low 1 | locus YDL134C, strain PPH21, active compounds read low 1.01 | locus YDL185W, strain tfp1, active compounds read low 0.981 | locus YDL192W, strain arf1, active compounds read low 0.988 | locus YDR101C, strain arx1, active compounds read low 0.991 | locus YDR150W, strain NUM1, active compounds read low 1.02 | locus YDR162C, strain NBP2, active compounds read low 1 | locus YDR318W, strain mcm21, active compounds read low 1.01 | locus YDR388W, active compounds read low 0.999 | locus YDR502C, strain sam2, active compounds read low 0.987 | locus YEL061C, strain CIN8, active compounds read low 0.999 | locus YER110C, active compounds read low 0.986 | locus YER155C, strain BEM2, active compounds read low 0.985 | locus YER167W, strain BCK2, active compounds read low 0.99 | locus YGL078C, strain dbp3, active compounds read low 0.981 | locus YGL086W, strain mad1, active compounds read low 0.965 | locus YGL248W, strain PDE1, active compounds read low 1.01 | locus YGR135W, strain pre9, active compounds read low 1.01 | locus YGR229C, strain SMI1, active compounds read low 0.998 | locus YGR252W, strain gcn5, active compounds read low 1.02 | locus YHR030C, strain SLT2, active compounds read low 1 and 1.03 | locus YHR079C, strain IRE1 (second series), active compounds read low 0.998 | locus YHR079C, strain IRE1, active compounds read low 1.03 | locus YHR094C, strain hxt1, active compounds read low 0.989 | locus YHR129C, strain ARP1, active compounds read low 0.999 | locus YHR200W, strain rpn10, active compounds read low 1 | locus YIL066C, strain RNR3, active compounds read low 1 | locus YIL073C, strain SPO22, active compounds read low 1.01 | locus YIL125W, strain kgd1, active compounds read low 0.981 | locus YIR030C, strain dcg1, active compounds read low 0.989 | locus YJL095W, strain BCK1, active compounds read low 1.01 and 1 | locus YJL134W, strain LCB3, active compounds read low 1 | locus YJL168C, strain set2, active compounds read low 0.996 | locus YJL187C, strain SWE1 (second series), active compounds read low 1.02 | locus YJR043C, strain POL32, active compounds read low 1.01 | locus YJR066W, strain TOR1, active compounds read low 0.965 | locus YKL009W, strain mrt4, active compounds read low 0.927 | locus YKL068W, active compounds read low 0.994 | locus YKL085W, strain MDH1 (second series), active compounds read low 0.988 | locus YKL085W, strain MDH1, active compounds read low 0.988 | locus YKR001C, strain vps1, active compounds read low 0.986 | locus YLR039C, strain RIC1, active compounds read low 1.06 | locus YLR058C, strain SHM2, active compounds read low 1 | locus YLR102C, strain apc9, active compounds read low 0.99 | locus YLR113W, strain HOG1, active compounds read low 0.975 | locus YLR262C, strain YPT6, active compounds read low 1.04 | locus YLR268W, strain sec22, active compounds read low 0.99 | locus YLR330W, strain CHS5, active compounds read low 0.994 | locus YLR342W, strain FKS1 (second series), active compounds read low 1.02 | locus YLR371W, strain rom2, active compounds read low 0.989 | locus YLR418C, strain cdc73, active compounds read low 0.998 | locus YML016C, strain PPZ1, active compounds read low 1.01 | locus YML032C, strain rad52, active compounds read low 1.01 | locus YML124C, strain tub3, active compounds read low 1 | locus YMR078C, strain ctf18, active compounds read low 1 | locus YMR223W, strain ubp8, active compounds read low 1.01 | locus YMR263W, strain SAP30, active compounds read low 1.01 | locus YMR307W, strain GAS1, active compounds read low 1.05 | locus YNL067W, strain RPL9B, active compounds read low 1.01 | locus YNL183C, strain NPR1, active compounds read low 0.989 | locus YNL233W, strain BNI4, active compounds read low 0.995 | locus YNL250W, strain rad50, active compounds read low 0.983 | locus YNL271C, strain bni1, active compounds read low 0.99 | locus YNL298W, strain CLA4, active compounds read low 0.989 | locus YNL307C, strain MCK1, active compounds read low 0.993 | locus YNL322C, strain KRE1, active compounds read low 1.01 | locus YNR052C, strain pop2, active compounds read low 0.999 | locus YOL012C, strain htz1 1.48 | locus YOL147C, strain pex11, active compounds read low 0.984 | locus YOR061W, strain CKA2, active compounds read low 1.01 | locus YOR069W, strain VPS5, active compounds read low 0.995 | locus YOR136W, strain idh2, active compounds read low 0.98 | locus YOR144C, strain elg1, active compounds read low 0.995 | locus YOR184W, strain ser1, active compounds read low 0.983 | locus YOR231W, strain MKK1, active compounds read low 0.995 | locus YOR316C, strain cot1, active compounds read low 0.994 | locus YPL256C, strain CLN2, active compounds read low 1.03 | locus YPR119W, strain clb2, active compounds read low 0.996 | locus YPR141C, strain kar3, active compounds read low 0.99 | locus YPR163C, strain tif3, active compounds read low 0.995 | locus YPR167C, strain met16, active compounds read low 0.994 | strain wtn01, active compounds read low 0.98
